# Screening results: PubChem BioAssay, National Center for Advancing Translational Sciences (NCATS)
# In the library only some 19% were active in any assay of this set; here they are far more common.
# TDP1 cell noCPT: qHTS for Inhibitors of human tyrosyl-DNA phosphodiesterase 1 (TDP1): qHTS in cells in absence of CPT; DT40 Tdp1-/- hTDP1 cells, no CPT, ATP luminescence, 48 h; Potency, µM (series often up to 46.2 µM), for inactives: top-dose activity change, negative = growth inhibition, most hits filed as inhibitors; hit rate 15% among 420,000; AID 686978, 2013; further: nearly all actives have a fitted effect of over 55% in size
#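 No-CPT arm: Tdp1-/-;hTDP1 DT40 cells (400/well) plus compounds, incubated ≥48 hr at 37 °C. Readout CellTiter-Glo luminescence.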
# RORgamma inh: qHTS for inhibitors of ROR gamma transcriptional activity | Nuclear receptor ROR-gamma (Mus musculus), P51450 | Drosophila S2 Gal4-RORgamma UAS-luciferase reporter, 20 h | Potency, µM (top dose mostly 53.6 µM), inactives show at the top dose activity change, negative = inhibition, actives largely listed as inhibitors | hit rate 5.4% among 310,000; further: nearly all actives have a fitted effect of over 60% in size
# Target sequence (P51450 whole entry, looked up, the tested form may be a part): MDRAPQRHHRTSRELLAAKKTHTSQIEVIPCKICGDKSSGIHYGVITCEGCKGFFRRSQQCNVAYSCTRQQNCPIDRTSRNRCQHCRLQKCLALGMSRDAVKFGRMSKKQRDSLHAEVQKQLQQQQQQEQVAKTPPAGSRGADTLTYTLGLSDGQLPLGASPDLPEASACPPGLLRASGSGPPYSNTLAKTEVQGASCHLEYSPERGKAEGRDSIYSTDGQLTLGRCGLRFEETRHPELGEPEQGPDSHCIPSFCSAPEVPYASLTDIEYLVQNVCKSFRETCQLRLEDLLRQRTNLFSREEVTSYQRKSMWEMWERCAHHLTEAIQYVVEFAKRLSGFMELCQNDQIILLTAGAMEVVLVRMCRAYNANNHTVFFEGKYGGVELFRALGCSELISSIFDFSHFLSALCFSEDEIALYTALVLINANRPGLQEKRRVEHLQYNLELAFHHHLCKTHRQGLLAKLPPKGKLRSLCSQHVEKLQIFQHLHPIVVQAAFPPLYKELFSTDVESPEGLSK
#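 In this cell-based reporter format, copper sulfate (700 uM final) drives Gal4–ROR gamma fusion expression from a metallothionein promoter in Drosophila Schneider cells; compounds preincubated 1 hr, reporter read after 20 hr at ambient temperature.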
# DT40 TDP1 CPT: qHTS for Inhibitors of human tyrosyl-DNA phosphodiesterase 1 (TDP1): qHTS in cells in presence of CPT. chicken DT40 Tdp1-/-;hTDP1 cells + 20 nM CPT, ATP luminescence, 48 h. Potency, µM (top dose mostly 46.2 µM), for inactives: at the top dose activity change, negative = growth inhibition, most hits filed as inhibitors. hit rate 12% among 420,000. AID 686979, 2013; further: nearly all actives have a fitted effect of over 55% in size
#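 Chicken DT40 Tdp1-/- cells complemented with human TDP1, 400 cells/well, exposed to compounds plus 20 nM camptothecin for at least 48 h at 37 C; viability read as ATP content by CellTiter-Glo luminescence.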
# Gal4-VP16 FLuc: VP16 counterscreen qHTS for inhibitors of ROR gamma transcriptional activity; Drosophila S2 Gal4-VP16 UAS-luciferase, luminescence, 20 h; Potency, µM (top dose mostly 53.6 µM), for inactives: top-dose activity, negative = inhibition, actives largely listed as inhibitors; hit rate 3.5% among 310,000; AID 2546, 2010;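 further: Gal4-VP16 expression switched on by copper sulfate through the metallothionein promoter; nearly all actives have a fitted effect of over 50% in size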
# TDP1 inh: qHTS Assay for Inhibitors of Tyrosyl-DNA Phosphodiesterase (TDP1). Potency, µM (doses to about 130 µM), without a hit: at the highest dose activity change, negative = inhibition, usual class: inhibitors. hit rate 0.28% among 350,000. recombinant TDP1, AlphaScreen DNA substrate cleavage; further: nearly all actives have a fitted effect of over 40% in size
#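 Tdp1 1 nM final; 15 min RT w/ cpd; substrate 15 nM, 5 min; beads 10 ug/ml, 10 min; AlphaScreen read. Neg ctrl: no enzyme.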
# Starred values were filed as active, the others as inactive; ? = inconclusive; . = not tested or not shown; [ ] = another dose, or the depositor's remark. The call rests on the fitted dose curve; in most records, active means well fitted curve in the direction sought with a large enough effect; inconclusive means small, poorly fitted or top-dose-only effect, or another doubt; inactive means no such curve, though single readings can be large; an effect the other way counts as inactive or inconclusive. On the % scale 0 is the no-effect control and ±100 the full control effect; potency means the concentration at half of the fitted maximal effect.
SMILES,TDP1 cell noCPT,RORgamma inh,DT40 TDP1 CPT,Gal4-VP16 FLuc,TDP1 inh
C[C@@H]1CN([C@@H](C)CO)C(=O)c2cc(NC(=O)Nc3ccc(F)cc3)ccc2O[C@@H]1CN(C)Cc1ccc(Oc2ccccc2)cc1,21µM*,.,?,.,6%
S=c1[nH]nc(-c2ccncc2)n1CC1CCCO1 (stereo not given),-11%,-61%,-7%,-5%,.
Cc1ccc(OCC(=O)Nc2cc(-c3nc4ccccc4[nH]3)ccc2C)c(C)c1,.,.,.,.,-1%
COc1cc(NC(=O)c2sc(C)nc2C)c(OC)cc1NC(=O)c1ccccc1,16µM*,3%,?,-12%,.
COc1ccc(/C=N/NC(=O)CCCOc2ccc(Cl)cc2Cl)cc1,4%,22%,1%,-3%,-5%
Cn1cc(CN2CCCC(CNC(=O)c3ccc4c(c3)OCO4)C2)c2ccccc21 (stereo not given),?,-18%,-29%,4%,1%
CCCCNC(=O)Nc1ccc(C2SCCS2)cc1,16µM*,-11%,?,-6%,3%
COC(=O)c1ccccc1NC(=S)NC(=O)COc1ccc(C(C)C)cc1,-12%,11µM*,1%,?,0%
CCOC1=NN(c2ccccc2)C(=O)/C1=C\N(C)C,-4%,0%,0%,-11%,9%
Cc1c(OCC(=O)NC2CCN(Cc3ccccc3)CC2)ccc2c3c(c(=O)oc12)CCC3,?,-17%,16µM*,-5%,1%
CCOC(=O)c1[nH]c2ccc(Br)cc2c1NC(=O)CCN1CCCC(C)C1 (stereo not given),.,2%,.,-15%,6%
COC(=O)/C=C1\S/C(=N/NC(=O)c2ccccc2)NC1=O,-4%,11µM*,-9%,11µM*,4%
S=c1[nH]nc(C2CCCCC2)n1Cc1ccccc1,?,2.5µM*,?,7.1µM*,1%
CCOC(=O)c1c(-c2cccs2)csc1NC(=O)CN(CC)CC,?,?,?,0%,-2%
CCOc1ccc(NC(=O)c2cc3c(=O)n(C)c4ccccc4c3n2C)cc1,16µM*,3%,8.2µM*,-5%,-2%
CCN(CC)C(=O)CSc1nnc(-c2ccc(S(=O)(=O)N3CCCC3)cc2)o1,-10%,0%,-8%,3%,-2%
CCN=c1scc(-c2cccs2)n1/N=C/c1cc(OC)ccc1O,21µM*,-13%[10 µM],?,-12%,9%
NC(=O)c1cc2ccccc2o/c1=N\NC(=O)c1ccncc1,-19%,-8%,-20%,-9%,5%
O=C(c1ccc2c(=O)n(Cc3ccccc3)c(=S)[nH]c2c1)N1CCOCC1,-28%,?,-20%,?,10%
COc1ccc(C(c2c(O)ccc3ccccc23)N2CCOCC2)c(OC)c1 (stereo not given),29µM*,-9%,?,-26%,2%
N#CCCNS(=O)(=O)c1ccc(C(=O)OCCCOC(=O)c2ccc(S(=O)(=O)NCCC#N)cc2)cc1,0%,11µM*,-6%,18µM*,4%
CC(=O)Nc1cccc(N(C(=O)C2COc3ccccc3O2)C(C(=O)NC2CCCCC2)c2cn(C)nc2C)c1 (stereo not given),4%,11%,1%,-1%,6%
CN(C)c1ccc(C=Nc2ccccc2C(N)=O)cc1,?,?,?,10µM*,-12%
CN(C)CCCNc1nc2sc3c(c2c(=O)n1CCc1ccccc1)CCCCC3,16µM*,-31%,?,-10%,3%
COCC(=O)N1CCC[C@@]2(CCN(Cc3ccccc3)C2)C1,-6%,-6%,-9%,1%,.
SMILES,TDP1 cell noCPT,RORgamma inh,DT40 TDP1 CPT,Gal4-VP16 FLuc,TDP1 inh
Cc1c(Cl)cccc1-n1ncc(C(=O)N2CCc3ccccc3C2)c1C1CCN(C(=O)OC(C)(C)C)CC1,21µM*,.,?,.,0%
CC(C)N1CCC(N2CCN(Cc3ccc(Oc4ncccn4)cc3)CC2CCO)CC1 (stereo not given),-1%,1%,-8%,-3%,.
COc1ccc2oc(C(=O)OCC(=O)Nc3cc(S(=O)(=O)N4CCOCC4)ccc3C)c(C)c2c1,-27%,.,9%,.,.
C=C(C)C1Cc2c(C)nn(-c3nc(C)cc(C)n3)c2C1 (stereo not given),4.6µM*,0.35µM*,2.3µM*,2µM*,8%
Cc1cc(C)nc(/N=C(\N)Nc2ccc(C)c([N+](=O)[O-])c2)n1,13µM*,2%,10µM*,-1%,2%
CCCc1c(C(=O)N/N=C(\C)c2ccccn2)nnn1-c1nonc1N,1.6µM*,.,2.6µM*,.,.
CCCC(=O)NCCCc1nc2ccccc2n1C,3%,-4%,-15%,1%,2%
COc1cccc(NC(=O)Cn2c(=O)ccc3cc(S(=O)(=O)N4CCC(C)CC4)ccc32)c1,16µM*,.,18µM*,.,5%
CC1CCCC/C1=N\Nc1ccc(S(N)(=O)=O)cc1[N+](=O)[O-] (stereo not given),?,6%,?,-8%,3%
COc1ccc(-n2c(SCC(=O)Nc3cccc4ccccc34)nc(O)cc2=O)cc1,-15%,35µM*,0%,12%,-4%
NC(=O)c1ccc(N=Nc2c(O)c3ccccc3[nH]c2=O)cc1,.,-5%,.,5%,3%
Cc1ccc(/C=C/C(=O)OC(C)C(=O)NC2CCCCC2C)o1 (stereo not given),?,.,-19%,.,.
O=C(NCCS(=O)(=O)N1CCN(c2ccccc2F)CC1)c1ccc(Cl)cc1,-21%,.,-2%,.,.
CCOC(=O)c1c(S(=O)(=O)N2CCCC(C(=O)NCc3cccc(OC)c3)C2)c(C)n(C)c1C (stereo not given),-29%,.,-29%,.,-1%
COc1ccc(CNC(=O)C(c2ccccc2F)N(C(=O)c2csnn2)C2CC2)cc1 (stereo not given),?,20%,21µM*,-4%,-3%
Cc1ccc(C)c(N2CCN(S(=O)(=O)c3ccc(C(=O)N(C)C)s3)CC2)c1,16µM*,.,18µM*,.,-6%
O=C(C[n+]1cccc(CNC(=O)c2ccc(OC(F)F)cc2)c1)Nc1cc(C(F)(F)F)ccc1Cl,-1%,-7%,6%,1%,5%
CCN1CCN(c2ccc(S(=O)(=O)N3CCCCC3)cc2NC(=O)CCNC(C)=O)CC1,3%,.,-6%,.,.
COc1ccc2oc(=O)c(-c3csc(-c4ccc(Br)cc4)n3)cc2c1,-1%,.,-2%,.,4%
Cc1cccc(/C=N/NC(=O)C(C)Nc2cccc3ccccc23)n1 (stereo not given),?,?,?,?,10%
Cc1ccc(-c2nc3ncccc3o2)cc1NC(=O)Cc1ccc(Cl)cc1,-8%,?,-16%,-2%,6%
Cc1ccc(-c2nn(CCC(=O)NCC3CCCO3)c(=O)c3ccccc23)cc1 (stereo not given),4%,18%,-3%,-5%,5%
